Drawing on ChEMBL document CHEMBL4513216, “Probing the Open Global Health Chemical Diversity Library for Multistage-Active Starting Points for Next-Generation Antimalarials” (ACS Infect Dis, 2020), this text covers INHIBITION for 69 molecules.

The campaign covered roughly 69,000 compounds. About 8,600 (12%) showed an effect of 50% or more. This is one part of a sample in which strong results are shown more often than they occur.

The experiment concerns Plasmodium berghei. Description: Screen against P. berghei liver stage (PbLuc), transformed with Luciferase, at 10uM. The class given is functional, HepG2. As to conditions: tested at 10 uM.
`CN1CCN(CC2CCN(C(=O)CCC3CCCCC3)CC2)CC1`: the INHIBITION is reported as 21%. `COC(=O)c1ccoc1CN(C)CC(=O)N(C)C`: the INHIBITION is 22.8%. For `CN(Cc1cccc(C(N)=O)c1)c1ncc(C(N)=O)cc1Cl` the value was 49.1%; for `O=C(O)c1cn(CC2CCCN(c3nc4ccccc4s3)C2)nn1` (centres undefined), 46.6%. The same measure for `Cc1nc2c(c(NC(C)C)n1)CCN(C(=O)c1cc[nH]n1)CC2`: 34.6%; for `CN(CCCc1n[nH]c(N)c1C#N)C(=O)Nc1cc(Cl)cc(Cl)c1`: 63.7%; for `COCCC(=O)N[C@H]1CN(c2nc(C)c3c(n2)CCCC3)C[C@@H]1C1CC1`: 20.4%.

For `Cc1cnn(CC2CCCN2C(=O)c2ccc3[nH]c(=O)[nH]c3c2)c1` (centres undefined), the INHIBITION is reported as 17.5%. Turning to `Cc1cc(C(=O)N2CCC3(CCN3Cc3ccc(F)cc3)C2)no1` (centres undefined), the INHIBITION is reported as -6.05%. The same measure for `CCCOCC1CCN(C(=O)c2cnc(C)nc2O)C1` (centres undefined): 35.8%. For the molecule `CCOC(C)c1nccn1CC(=O)Nc1cc(C)on1` (centres undefined), the INHIBITION came out at 15.4%. For `CN(C)C(=O)C1CCCN1CCCNC(=O)c1ccccc1Cl` (centres undefined) the value was 42.5%; for `CCOc1ccnc(N2CCN(C(=O)c3cc[nH]n3)CC2)n1`, -1.14%. For `COCCNC(=O)CN(C)CCn1nc2ccccn2c1=O` the value was 23.8%. With `CCC(O)CN1CCN(C(=O)c2ccc3c(c2)COC3)CC1` (centres undefined), the INHIBITION amounted to -9.37%. The same measure for `O=C(NCc1csc(Br)c1)N1CCOCC1`: -6.865%; for `O=C(CCc1cccnc1)N1CCC(c2cnccn2)CC1`: 15.9%; for `COCCOc1cccc(C(=O)N2CCCCC2c2nccs2)c1` (centres undefined): -31.5%. The same measure for `Cc1nc(COCC2CN(C(=O)N(C)C)Cc3nccn3C2)cs1` (centres undefined): 45.4%; for `c1ccc(-n2nnnc2NCc2ccc3c(c2)OCO3)cc1`: 64.5%; for `CSc1nnc(CC2CCN(C(=O)Cc3ccncc3)CC2)n1C`: 64.7%. Consider `NC(=O)c1c(SCCN2CCOCC2)sc2c(O)cc(=O)[nH]c12`, for which the INHIBITION is 20%. In the case of `Cc1nc(CN2CCCC(NCc3cccc4ccccc34)C2)no1` (centres undefined), the INHIBITION is -18.8%. The same measure for `Cn1[nH]c(C2CC2)c(-c2ccc3c(c2)OCO3)c1=N`: 16.5%; for `O=C(NCc1cccnc1)[C@@H]1CC[C@@H]2[C@@H](CCN2c2ncccn2)O1`: 96.3%. Take `Cc1nc(CN2CCCN(CC(=O)N(C)CCC#N)CC2)no1`: the INHIBITION came to 36.5%.

Take `COCCNc1c(-c2ccc(Cl)cc2)c(=O)c1=O`: the INHIBITION was 24.5%. Consider `CC(C)[C@H](C)NC1CCN(c2ccc(-c3cscn3)cc2)CC1`, for which the INHIBITION is listed as 81.4%.

With `Cc1nc(N2CCCC2)nc2c1CCN(C(=O)CN(C)C)CC2`, the INHIBITION is 20.1%. For the molecule `COC(=O)c1cccc(C(=O)NCc2ccc(C)o2)n1`, the INHIBITION is recorded as 39.1%. Consider `COc1ccc(OC)c(CN(C)c2ncc(S(N)(=O)=O)s2)c1`, for which the INHIBITION came to -54.4%. Take `CCc1cc(O)n2nc(C3CCCN3C(=O)c3ccccn3)cc2n1` (centres undefined): the INHIBITION amounted to 18.85%.

In the case of `CN(C)Cc1noc2c1CN(Cc1ccsc1)CC2`, the INHIBITION came to 15.7%.

As to `Cc1nc(C)n(CC2CCCN2CCOc2ccccc2F)n1` (centres undefined), the INHIBITION was -83.4%. As to `CN(Cc1ccncc1)C1COC2(CCN(Cc3nccn3C)CC2)C1` (centres undefined), the INHIBITION was 73%.

For the molecule `Cc1nn(C)cc1-c1cncn1CCN(C)C1CCCC1`, the INHIBITION came out at -25.3%. For `CCc1nc(C2CCCN2Cc2nnc(Cc3ccccc3)o2)no1` (centres undefined), the INHIBITION is listed as 5.97%. As for `COc1ccc(C(=O)N2CCCS2(=O)=O)cc1`, the INHIBITION was -11.4%. `CSCC(C)(O)CNS(=O)(=O)c1ccc(Br)cc1` (centres undefined): the INHIBITION is given as -23.5%.

In the case of `CS(=O)(=O)N1CC[C@]2(O)CCN(c3cc(C#N)ccn3)C[C@@H]2C1`, the INHIBITION came out at 52.2%. For the molecule `O=C(c1ccccc1F)N1CCN(c2ccc(-n3cccn3)nn2)CC1`, the INHIBITION turned out to be 0.472%. For the molecule `c1nc(CCC2CCCN2)cc(N2CCCCCC2)n1` (centres undefined), the INHIBITION is 5.11%. The same measure for `Cc1ccc(C(=O)N2C[C@H]3CC[C@@H](C2)N(Cc2ccccc2)C3)cn1`: -13%.

For the molecule `CCOCc1nc2c(c(NC(CC)c3ccnn3C)n1)CCNCC2` (centres undefined), the INHIBITION is reported as 40.6%. As for `COCC(C)N1CCN(CCc2ccc3c(c2)CCO3)CC1` (centres undefined), the INHIBITION stood at 51.9%. Take `O=C(CC1CNCCO1)N1CCC(c2cc(N3CCCC3)ncn2)CC1` (centres undefined): the INHIBITION is -23.2%. In the case of `Cc1ccccc1CNc1ccc(S(N)(=O)=O)c(C(F)(F)F)c1`, the INHIBITION is listed as 93.4%. On to `CNC(=O)C1Cn2ccnc2C2(CCN(Cc3nccs3)CC2)O1` (centres undefined), for which the INHIBITION is given as 55.5%. As for `CCn1nc(C)cc1C(=O)N1CCC(Nc2ccc(C)nn2)CC1`, the INHIBITION was 57.7%. Regarding `Cc1cc(-c2cnn(CCNC(=O)c3snnc3C)c2C2CC2)on1`, the INHIBITION is on record as 21.9%. Turning to `CCc1nnc(Nc2cccc(C3CCN(C(=O)CNC)CC3)n2)s1`, the INHIBITION is -17.7%. The same measure for `O=C(N[C@@H]1CC[C@@H](N2CCCC2)[C@@H]1O)c1cc2cccc(F)c2[nH]1`: -0.232%. For `CC(Cn1cccn1)NC(=O)Nc1ccccn1` (centres undefined) the value was -4.16%.

With `Fc1ccc(-c2nc(CN3CCCCC3Cn3cncn3)co2)cc1` (centres undefined), the INHIBITION was -0.113%. The same measure for `CC(=O)CSc1nc2c(cnn2CCO)c(=O)[nH]1`: -8.41%; for `CN(C)C(=O)c1ccn(COc2ccccc2Cl)n1`: -28%. The same measure for `c1cncc(N2CC[C@@H]3CN(CC4CC4)C[C@@H]3C2)c1`: 57.4%; for `Fc1cccc(N2CCCC3(C2)CN(c2ncccn2)CCO3)c1` (centres undefined): 80.5%; for `c1coc(-c2nc(CNC3CCC4(CCNCC4)CC3)no2)c1`: 33.1%. For `O=S(=O)(CCN1CCc2c(ncn2C2CC2)C1)c1ccccc1` the value was -11.4%; for `c1cncc(-c2noc(CCNc3ncnc4c3CCNCC4)n2)c1`, 19.4%.

Take `COc1cccc(CNCc2ccc(F)cc2Cl)c1O`: the INHIBITION was -38%.

As to `Cc1nn(C(C)C)c(C)c1CN1CCN(C2CCCCC2)C(=O)C1`, the INHIBITION is given as 5.1%. The same measure for `FC(F)(F)c1ccc2nc([C@H]3CCN(C4CCCCC4)C3)[nH]c2c1`: 73.7%. As to `Cc1nc(C)n(CC2CCCN2CC(=O)Nc2cc(C)on2)n1` (centres undefined), the INHIBITION is recorded as 40.2%. For `CCc1nccn1CC1CCCN1S(=O)(=O)N1CCCOCC1` (centres undefined) the value was -9.39%. `COCC1CC2(CCN(C(=O)c3ccco3)CC2)CN1C(C)C` (centres undefined): the INHIBITION was found to be 17.4%. Turning to `COCCN1CCO[C@@H]2CN(C(=O)Cc3cccc(F)c3)CC[C@@H]2C1`, the INHIBITION was found to be 10.5%. The same measure for `CC(C)=CCC1(C(=O)O)CCCN(c2ccnc(N)n2)C1` (centres undefined): 15%.
